# Test system: Salmonella enterica serovar Typhimurium 14028s
# Test: approximate change in surviving CFU after surface colonization relative to water-only control (log10 CFU/mL change); higher = more surviving bacteria (less inhibition of surface colonization)
# Conditions: not stated (Biolog proprietary concentration), surface: plastic 96-well plate, 20-24 h at 25 °C
smiles,measurement,setting,value
O[C@@H]1[C@@H](O)[C@@H](O)CO[C@H]1O [L-Arabinose],approximate change in surviving CFU (log10),"Biolog plate: PM1, Biolog well: A2",0.837
OC[C@H]1OC(O)[C@@H](O)[C@@H](O)[C@@H]1O (stereo partly drawn) [D-Mannose],approximate change in surviving CFU (log10),"Biolog plate: PM1, Biolog well: A11",1.93
OC[C@@H](O)[C@@H](O)[C@H](O)[C@H](O)CO [D-Mannitol],approximate change in surviving CFU (log10),"Biolog plate: PM1, Biolog well: B11",2.19
"O=C(O)CC(O)C(=O)O (racemic) [D,L-Malic Acid]",approximate change in surviving CFU (log10),"Biolog plate: PM1, Biolog well: C3",1.05
O[C@@H]1[C@H](O)[C@H](O)CO[C@H]1O [D-Ribose],approximate change in surviving CFU (log10),"Biolog plate: PM1, Biolog well: C4",0.172
OC[C@H]1O[C@H](O)[C@H](O)[C@@H](O)[C@@H]1O [a-D-Glucose],approximate change in surviving CFU (log10),"Biolog plate: PM1, Biolog well: C9",2.34
OC[C@H]1O[C@H](OC[C@H]2OC(O)[C@H](O)[C@@H](O)[C@@H]2O)[C@H](O)[C@@H](O)[C@H]1O (stereo partly drawn) [D-Melibiose],approximate change in surviving CFU (log10),"Biolog plate: PM1, Biolog well: C11",1.82
CO[C@H]1O[C@H](CO)[C@H](O)[C@H](O)[C@H]1O [a-Methyl-D-Galactoside],approximate change in surviving CFU (log10),"Biolog plate: PM1, Biolog well: D8",1.72
OC[C@H]1O[C@H](O[C@H]2[C@H](O)[C@@H](O)[C@@H](O[C@H]3[C@H](O)[C@@H](O)[C@@H](O)O[C@@H]3CO)O[C@@H]2CO)[C@H](O)[C@@H](O)[C@@H]1O [Maltotriose],approximate change in surviving CFU (log10),"Biolog plate: PM1, Biolog well: E10",1.82
Nc1ncnc2c1ncn2[C@H]1C[C@H](O)[C@@H](CO)O1 [2-Deoxy Adenosine],approximate change in surviving CFU (log10),"Biolog plate: PM1, Biolog well: E11",1.37
C[C@H](N)C(=O)NCC(=O)O [L-Alanyl-Glycine],approximate change in surviving CFU (log10),"Biolog plate: PM1, Biolog well: G6",0.966
O=C[C@H](O)[C@H](O)[C@@H](O)CO [L-Lyxose],approximate change in surviving CFU (log10),"Biolog plate: PM1, Biolog well: H6",-0.987
OC[C@H]1O[C@@H](Oc2ccc(O)cc2)[C@H](O)[C@@H](O)[C@@H]1O [Arbutin],approximate change in surviving CFU (log10),"Biolog plate: PM2, Biolog well: B8",1.29
OC[C@@H](O)[C@@H](O[C@@H]1O[C@H](CO)[C@H](O)[C@H](O)[C@H]1O)[C@H](O)[C@@H](O)CO [Lactitol],approximate change in surviving CFU (log10),"Biolog plate: PM2, Biolog well: C3",1.05
OC[C@@H](O)[C@@H](O[C@H]1O[C@H](CO)[C@@H](O)[C@H](O)[C@H]1O)[C@H](O)[C@@H](O)CO [Maltitol],approximate change in surviving CFU (log10),"Biolog plate: PM2, Biolog well: C5",1.37
CO[C@H]1O[C@H](CO)[C@@H](O)[C@H](O)[C@@H]1O [a-Methyl-D-Mannoside],approximate change in surviving CFU (log10),"Biolog plate: PM2, Biolog well: C10",0.0215
O=C(CO)[C@@H](O)[C@H](O)[C@H](O)CO[C@H]1O[C@H](CO)[C@@H](O)[C@H](O)[C@H]1O [Palatinose],approximate change in surviving CFU (log10),"Biolog plate: PM2, Biolog well: C12",0.751
C/C(=C/C(=O)O)C(=O)O [Citraconic Acid],approximate change in surviving CFU (log10),"Biolog plate: PM2, Biolog well: E3",0.472
O=C(O)[C@@H](O)[C@H](O)C(=O)O [D-Tartaric Acid],approximate change in surviving CFU (log10),"Biolog plate: PM2, Biolog well: F11",0.944
"C[N+](C)(C)CC(O)CC(=O)[O-] (racemic) [D,L-Carnitine]",approximate change in surviving CFU (log10),"Biolog plate: PM2, Biolog well: H5",0.365
N [Ammonia],approximate change in surviving CFU (log10),"Biolog plate: PM3, Biolog well: A2",0.0644
O=[N+]([O-])O [Nitrate],approximate change in surviving CFU (log10),"Biolog plate: PM3, Biolog well: A4",0.665
NC(=O)C[C@@H](N)C(=O)O [D-Asparagine],approximate change in surviving CFU (log10),"Biolog plate: PM3, Biolog well: C4",0.644
CC(=O)N[C@@H](CCC(=O)O)C(=O)O [N-Acetyl-L-Glutamic Acid],approximate change in surviving CFU (log10),"Biolog plate: PM3, Biolog well: D1",0.751
CCN [Ethylamine],approximate change in surviving CFU (log10),"Biolog plate: PM3, Biolog well: D8",-1.89
NCCO [Ethanolamine],approximate change in surviving CFU (log10),"Biolog plate: PM3, Biolog well: D9",-0.408
NCCCCN=C(N)N [Agmatine],approximate change in surviving CFU (log10),"Biolog plate: PM3, Biolog well: D12",-0.193
NCCc1c[nH]cn1 [Histamine],approximate change in surviving CFU (log10),"Biolog plate: PM3, Biolog well: E1",-0.987
O=c1cc[nH]c(=O)[nH]1 [Uracil],approximate change in surviving CFU (log10),"Biolog plate: PM3, Biolog well: F10",1.14
OC[C@H]1O[C@@H](n2cnc3c(O)nc(O)nc32)[C@H](O)[C@@H]1O [Xanthosine],approximate change in surviving CFU (log10),"Biolog plate: PM3, Biolog well: G2",0.751
NC(=O)NC1NC(=O)NC1=O (configuration not stated) [Allantoin],approximate change in surviving CFU (log10),"Biolog plate: PM3, Biolog well: G5",0.258
C[C@H](N)C(=O)N[C@@H](Cc1cnc[nH]1)C(=O)O,approximate change in surviving CFU (log10),"Biolog plate: PM3, Biolog well: H5",-0.258
NCC(=O)N[C@@H](CC(N)=O)C(=O)O,approximate change in surviving CFU (log10),"Biolog plate: PM3, Biolog well: H8",0.107
OC[C@H]1O[C@H](O[C@H]2O[C@H](CO)[C@@H](O)[C@H](O)[C@H]2O)[C@H](O)[C@@H](O)[C@@H]1O [D-Trehalose],approximate change in surviving CFU (log10),"Biolog plate: PM1, Biolog well: A10",1.59
OC[C@@H](O)[C@H](O)[C@H](O)[C@@H](O)CO [Dulcitol],approximate change in surviving CFU (log10),"Biolog plate: PM1, Biolog well: A12",1.03
O=C(O)CCC(=O)C(=O)O [a-Keto-Glutaric Acid],approximate change in surviving CFU (log10),"Biolog plate: PM1, Biolog well: D6",1.19
OC[C@H]1O[C@@](CO)(O[C@H]2O[C@H](CO)[C@@H](O)[C@H](O)[C@H]2O)[C@@H](O)[C@@H]1O [Sucrose],approximate change in surviving CFU (log10),"Biolog plate: PM1, Biolog well: D11",0.987
CCCCCCCC/C=C\CCCCCCCC(=O)OCCOCC(OCCO)C1OCC(OCCO)C1OCCO (configuration not stated) [Tween 80],approximate change in surviving CFU (log10),"Biolog plate: PM1, Biolog well: E5",-0.58
CO[C@@H]1O[C@H](CO)[C@@H](O)[C@H](O)[C@H]1O [B-Methyl-D-Glucoside],approximate change in surviving CFU (log10),"Biolog plate: PM1, Biolog well: E8",1.33
O=C(O)/C=C/C(=O)O [Fumaric Acid],approximate change in surviving CFU (log10),"Biolog plate: PM1, Biolog well: F5",0.88
NCC(=O)N[C@@H](CCC(=O)O)C(=O)O [Glycyl-L-Glutamic Acid],approximate change in surviving CFU (log10),"Biolog plate: PM1, Biolog well: G1",1.22
CC(=O)CC(=O)O [Acetoacetic Acid],approximate change in surviving CFU (log10),"Biolog plate: PM1, Biolog well: G7",0.172
